# Data as given in PubChem BioAssay AID449762 (Southern Research Specialized Biocontainment Screening …, 2010).
# The campaign covered roughly 330,000 compounds. About 1,900 (0.58%) were called active. Roughly 4% stayed inconclusive and do not appear here. Rule as the data show it: inconclusive = inhibition above about 70% without an active follow-up result; inactive = below that. Not all results are given here. Measured potencies and affinities stand elsewhere.
# Assay: M. tuberculosis growth inhibition, HTS (AID 449762);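 also: bacterial growth assessed after seven days of incubation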
# Conditions: M. tuberculosis H37Rv growth inhibition, 7H9 media; at 25 µM; active compounds read high
row,SMILES,inhibition
1,Cc1ccc(-n2[nH]c(C)c(C=Nc3ccc(S(=O)(=O)Nc4nc(C)cc(C)n4)cc3)c2=O)c(C)c1,-3.23% (inactive)
2,Cc1[nH]n(-c2ccc(Br)cc2)c(=O)c1C=Nc1ccc(S(=O)(=O)Nc2nccs2)cc1,68.2% (inactive)
3,C[C@H](CO)N1C[C@H](C)[C@@H](CN(C)C)Oc2c(NS(=O)(=O)c3ccccc3)cccc2C1=O,0.58% (inactive)
4,O=C(NC1CC1)C1CCN(C2CCN(C(=O)/C=C/c3cccs3)CC2)CC1,-5.63% (inactive)
5,O=C(CNC(=O)c1cccs1)OCc1ccc(Br)cc1,-2.09% (inactive)
6,O=C(CCC(=O)N(c1ccc(F)cc1)C(C(=O)NC1CCCC1)c1ccncc1)Nc1cccnc1 (configuration not stated),-10.1% (inactive)
7,CC(=O)Nc1ccc(C(=O)CN2C(=O)NC3(CCOc4ccccc43)C2=O)c(F)c1 (configuration not stated),-3.12% (inactive)
8,CCCCOC(=O)CCn1c(=S)oc2ccccc21,23.9% (inactive)
9,CCCNC(=O)CCn1c(=S)oc2ccccc21,2.75% (inactive)
10,Cc1ccc(Cl)cc1-n1c(O)c(C=NCCCN2CCOCC2)c(=O)[nH]c1=O,-2.44% (inactive)
11,COc1ccc(C2=CN(Cc3ccccc3)C(c3ccccc3)CC2=O)cc1 (configuration not stated),-2.25% (inactive)
12,Cc1cc(C)c(NC(=O)c2cc3c(nc4sccn43)s2)c(C)c1,-18.3% (inactive)
13,CCN(C(=O)COC(=O)c1[nH]c(C)c(C(C)=O)c1C)C1CCS(=O)(=O)C1 (configuration not stated),-10.7% (inactive)
14,O=C(Nc1ccc(N2CCOCC2)cc1)c1ccc([N+](=O)[O-])cc1,1.26% (inactive)
15,CCn1c2ccccc2c2cc(NC(=O)c3ccc([N+](=O)[O-])cc3)ccc21,9.29% (inactive)
16,CCN(CC)CCNC(=O)c1cn(-c2ccccc2)nc1-c1cccs1,5.6% (inactive)
17,CN(C)c1ccc(NC(=O)c2cn(-c3ccccc3)nc2-c2cccs2)cc1,-2.85% (inactive)
18,Cc1oc(-c2cccc(Cl)c2)nc1CSc1nc2c(c(=O)[nH]1)CCC2,-10.8% (inactive)
19,Cn1c(-c2cccc(Br)c2)cnc1NCc1ccccc1O,42.5% (inactive)
20,Cn1c(-c2ccccc2)cnc1NCc1cc(Cl)ccc1O,10.7% (inactive)
21,Cc1cccc(C)c1N/C=C/c1onc(C)c1[N+](=O)[O-],-4.35% (inactive)
22,Cc1ccc(N/C=C/c2onc(C)c2[N+](=O)[O-])cc1,-2.82% (inactive)
23,COc1ccc(NC(=O)c2ccco2)cn1,-3.96% (inactive)

row,SMILES,inhibition
1,Cn1ccnc1SCC(=O)Nc1ccc(Cl)cn1,-1.74% (inactive)
2,CCCCn1c(SCc2c(C)noc2C)nc2cc(S(N)(=O)=O)ccc21,-4.65% (inactive)
3,CCCCn1c(SCc2nc3ccccc3s2)nc2cc(S(N)(=O)=O)ccc21,1.21% (inactive)
4,Cc1ccc(C)c(NC(=O)c2c(Cl)nc3ccccn23)c1,10.7% (inactive)
5,O=[N+]([O-])c1ccc(-c2nc(-c3ccncc3)no2)cc1,7.86% (inactive)
6,O=[N+]([O-])c1cccc(-c2nc(-c3ccncc3)no2)c1,-2% (inactive)
7,Brc1ccc(-c2nc(-c3ccncc3)no2)cc1,1.44% (inactive)
8,Cc1ccc(-c2nc(-c3ccncc3)no2)cc1,-14.2% (inactive)
9,CCn1ccc(C(=O)Nc2ccc3c(c2)CCC3)n1,-10.2% (inactive)
10,COc1ccc(/C=N/n2c(C)nc3ccccc3c2=O)cc1OC,7.03% (inactive)
11,NC(=O)c1ccc(NC(=S)NCc2ccco2)cc1,-0.21% (inactive)
12,O=C(NNC(=O)C12CC3CC(CC(C3)C1)C2)c1cnccn1,-6.86% (inactive)
13,O=C(NNC(=O)C12CC3CC(CC(C3)C1)C2)c1ccncc1,2.26% (inactive)
14,COc1ccc(CCOC(=O)c2ccc(NC(=O)CC#N)cc2)cc1,-3.16% (inactive)
15,Cc1c(C(=O)NCCCN2CCCC2=O)oc2c(Cl)cccc12,-3.89% (inactive)
16,CC(=O)C1=C(C)Nc2ncnn2C1c1ccc(Br)cc1 (configuration not stated),2.48% (inactive)
17,Cc1nn(CC(=O)Nc2c(C)n(C)n(-c3ccccc3)c2=O)c(C)c1[N+](=O)[O-],-2.07% (inactive)
18,COc1ccc(NC(=O)CCC(=O)N(Cc2ccc(OC)c(OC)c2)c2nccs2)c(OC)c1,-1.87% (inactive)
19,O=c1cc(-c2ccccc2)[nH]c2ccccc12,3.78% (inactive)
20,O=c1nc(-c2ccccc2)c2ccccc2[nH]1,-8.68% (inactive)
21,Cc1ccc2c(c1)c1c(n2C)C(=O)CCC1,-12% (inactive)
22,c1cc2c(cc1C1CCCCC1)c1c3n2CCN=C3CCC1,-6.21% (inactive)
23,COc1cccc(OCC(=O)Nc2c3c(nn2-c2ccccc2)CS(=O)(=O)C3)c1,4.27% (inactive)

row,SMILES,inhibition
1,Cc1ccc(/C=N/NC(=O)Cc2cccn2C)s1,4.27% (inactive)
2,COC(=O)C1=C(C)Nc2c(c(=O)n(C)c(=O)n2C)C1c1cccs1 (configuration not stated),-11.8% (inactive)
3,Cc1noc(C)c1C(=O)OCC(=O)Nc1cc(Cl)ccc1Oc1ccccc1,2.51% (inactive)
4,Cc1ccc(N(CC(=O)Nc2cccc(Cl)c2C)S(C)(=O)=O)cc1,7.2% (inactive)
5,O=C(Cc1cccc(NC(=O)C2CCCN(C(=O)C3CCC3)C2)c1)Nc1cccc(C(=O)N2CCCC2)c1 (configuration not stated),-9.14% (inactive)
6,Cc1cccc(C(=O)N2N=C(c3ccc(NS(C)(=O)=O)cc3)CC2c2cccs2)c1 (configuration not stated),2.79% (inactive)
7,CS(=O)(=O)Nc1ccc(C2=NN(C(=O)c3ccccc3)C(c3cccs3)C2)cc1 (configuration not stated),26.9% (inactive)
8,O=C(O)C(O)C(O)C(O)C(O)C(=O)O (configuration not stated) (tested in a mixture with another compound),3.48% (inactive)
9,CCN(C[C@H]1N[C@@](Cc2ccccc2)(C(=O)OC)[C@H]2C(=O)N(C)C(=O)[C@@H]12)C(=O)Nc1ccc(F)cc1,4.09% (inactive)
10,CN(C)c1ccc(/C=C/C(=O)c2ccccc2)cc1[N+](=O)[O-],16.9% (inactive)
11,COc1ccc(Oc2ccc(/C=C/C(=O)c3ccc(O)cc3)cc2[N+](=O)[O-])cc1,8.6% (inactive)
12,COC(=O)c1cccc2c1NC(=O)C2=O,3.61% (inactive)
13,O=C(NCc1ccccc1Cl)c1cccc(OC2CCN(C(=O)C3CC3)CC2)c1,5.75% (inactive)
14,COc1ccccc1C1CC(c2ccc(F)cc2)Nc2ncnn21 (configuration not stated),-11.3% (inactive)
15,COc1ccccc1C1CC(c2ccc(C)cc2)Nc2ncnn21 (configuration not stated),-9.91% (inactive)
16,COC(=O)CN(c1ccc(C)cc1)S(=O)(=O)c1ccc(F)cc1,14.1% (inactive)
17,CSc1ccc(Cl)c(C(=O)NNC(=O)c2cccs2)c1,1.28% (inactive)
18,Cc1ccc(OCC(=O)N/N=C/C=C/c2ccco2)cc1,-6.27% (inactive)
19,CCOC(=O)N/N=C\C=C\c1ccco1,-0.79% (inactive)
20,COc1ccc(OC)c2c1cc(C(=O)N[C@H](C(=O)N1CCC(C(=O)O)CC1)C(C)C)n2C,-15.1% (inactive)
21,O=C(O)c1ccc(Cl)c(NCc2cccnc2)c1,-9.94% (inactive)
22,CCCc1cc(=O)[nH]c(SCC(=O)Nc2c(C)cccc2C)n1,0.09% (inactive)
23,Cc1cc(C(=O)NCCC(C)C)c2ccccc2n1,-3.78% (inactive)

row,SMILES,inhibition
1,CC(C)(C)c1ccc(OCCNCc2ccccc2)cc1,14.6% (inactive)
2,C[N+](C)(CCOc1ccccc1)Cc1ccccc1 (tested in a mixture with another compound),-1.38% (inactive)
3,CN(Cc1ccco1)C(=O)c1ccc(S(=O)(=O)N2CCCCCC2)cc1,2.26% (inactive)
4,COc1ccc(COC(=O)c2ccc(C)c(S(=O)(=O)N3CCOCC3)c2)cc1F,-4.83% (inactive)
5,C[n+]1c(-c2ccccc2)cc(-c2ccc(O)cc2)cc1-c1ccccc1,3.36% (inactive)
6,C[n+]1c(-c2ccccc2)cc(-c2ccc(Cl)cc2)cc1-c1ccccc1,-0.15% (inactive)
7,COCCCNC(=O)CN(c1cc(C(F)(F)F)ccc1Cl)S(C)(=O)=O,-8.65% (inactive)
8,COC(=O)c1c(C)nn(-c2ccc(OC(F)(F)F)cc2)c1-c1snnc1C,5.4% (inactive)
9,COc1ccc(CCN(C)C(=O)C2CC(=O)N(Cc3ccc(C)cc3)C2)cc1OC (configuration not stated),-4.64% (inactive)
10,O=C1NC2(Nc3ccccc31)C(=O)Nc1ccc(Br)cc12 (configuration not stated),6.01% (inactive)
11,O=C1Nc2ccc(Br)cc2C1(O)c1ccccc1 (configuration not stated),-1.54% (inactive)
12,O=C(Nc1ccc([N+](=O)[O-])cc1)c1cccc(S(=O)(=O)Nc2ccccn2)c1,-2.42% (inactive)
13,O=[N+]([O-])c1cnc2ccccc2c1,-7.59% (inactive)
14,COc1ccccc1-n1cc2ccc([N+](=O)[O-])cc2n1,-3.35% (inactive)
15,O=c1c2c([N+](=O)[O-])cc([N+](=O)[O-])cc2nc2ccccn12,4.66% (inactive)
16,COc1ccc(-n2cc3ccc([N+](=O)[O-])cc3n2)cc1,-3.43% (inactive)
17,C[C@H](CO)N1C[C@H](C)[C@@H](CN(C)Cc2ccncc2)Oc2c(cccc2N(C)C)C1=O,2.32% (inactive)
18,COc1ccc(Cl)cc1NC(=O)CN(C)C(=O)Cn1c(=O)oc2ccccc21,1.38% (inactive)
19,O=C(c1cc(COc2c(F)cccc2F)on1)N1CCN(C2CCCCC2)CC1,10.1% (inactive)
20,COc1ccc(-c2onc3ccc(C(=O)/C=C/N(C)C)cc23)cc1,6.78% (inactive)
21,O=c1oc2ccccc2c(Nc2ccc(O)cc2)c1[N+](=O)[O-],-6.31% (inactive)
22,O=c1oc2ccccc2c(Nc2cccc3ccccc23)c1[N+](=O)[O-],20.4% (inactive)
23,CCn1c(SCC(=O)Nc2ccc3c(c2)OCCO3)nnc1C1CC1,-3.26% (inactive)
